Reference: PubChem BioAssay (EPA / NIEHS)
Inconclusive results are not listed. Active and inactive are the calls of the source. Rule for the calls: active = hit-call score of the fitted dose curve at least 0.9, where 1 is the maximum; inconclusive = response in the unintended direction; inactive = score below 0.9.

Tests used:
[1] = TOX21_p53_BLA_p2_viability: Viability Assessment in the Tox21 HCT-116 p53 Agonism Beta-lactamase Assay, Phase 2 (AID 2283591);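 note: actives lower the ATP signal meaning cytotoxicity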
Method in brief: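 HCT116 p53-bla cells, 4000/well, dosed after 5 h plating (217-fold dilution of DMSO stocks) and incubated 16 h at 37C. Viability taken as cellular ATP by CellTiter-Glo luminescence after 30 min RT; signal loss marks cytotoxicity.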

[2] = molecular target: Cellular tumor antigen p53 (Homo sapiens) (UniProt P04637); assay: TOX21_p53_BLA_p2_ratio: Tox21 HCT-116 p53 Agonism Beta-lactamase Assay, Ratio, Phase 2 (AID 2283592)
Method in brief: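 Ratio endpoint: beta-lactamase cleavage of CCF4-AM, blue (460 nm) over green (530 nm). HCT116 reporter line; 16 h treatment, 37C; substrate 2 h RT.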

[3] = TOX21_p53_BLA_p3_viability: Viability Assessment in the Tox21 HCT-116 p53 Agonism Beta-lactamase Assay, Phase 3 (AID 2283593);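 note: cells exposed to compound for 16 h before reading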
Method in brief: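 HCT116 cells, 4000/well, dosed 5 h after plating by pin transfer (217-fold dilution from DMSO stock) and incubated 16 h at 37C, 5% CO2. Viability read as ATP luminescence with CellTiter-Glo after 30 min at room temperature.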

[4] = molecular target: Cellular tumor antigen p53 (Homo sapiens) (UniProt P04637); assay: TOX21_p53_BLA_p3_ratio: Tox21 HCT-116 p53 Agonism Beta-lactamase Assay, Ratio, Phase 3 (AID 2283596)
Method in brief: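 Cells were seeded at 4000/well, rested 5 h at 37C, then dosed with DMSO compound solutions (217-fold dilution) for 16 h. CCF4-AM substrate was loaded for 2 h at room temperature, and the 460/530 nm emission ratio was fitted for gain of signal versus DMSO.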

[5] = TOX21_p53_BLA_p4_viability: Viability Assessment in the Tox21 HCT-116 p53 Agonism Beta-lactamase Assay, Phase 4 (AID 2283597);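 note: hits lower the luminescence signal meaning cytotoxicity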
Method in brief: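 Cytotoxicity was inferred from loss of CellTiter-Glo luminescence. HCT116 cells had been dosed with compounds after 5 h plating, incubated 16 h at 37C and 5% CO2, and exposed to the CCF4-AM substrate for 2 h.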

[6] = molecular target: Cellular tumor antigen p53 (Homo sapiens) (UniProt P04637); assay: TOX21_p53_BLA_p5_ratio: Tox21 HCT-116 p53 Agonism Beta-lactamase Assay, Ratio, Phase 5 (AID 2283599)
Method in brief: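 HCT-116 p53-bla cells (4000/well) plated 5 h, dosed with compound (217-fold DMSO dilution) for 16 h at 37 C; CCF4-AM substrate 2 h at room temperature. Activity is the 460/530 nm emission ratio (405 nm excitation), fitted in gain-of-signal direction versus DMSO.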

[7] = molecular target: Cellular tumor antigen p53 (Homo sapiens) (UniProt P04637); assay: TOX21_p53_BLA_p4_ratio: Tox21 HCT-116 p53 Agonism Beta-lactamase Assay, Ratio, Phase 4 (AID 2283601)
Method in brief: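 HCT-116 p53 beta-lactamase reporter cells (4000/well) preincubated 5 h, then compound (217-fold dilution of DMSO stock) for 16 h at 37C. CCF4-AM substrate added 2 h at room temperature; 460/530 nm emission ratio fitted upward versus DMSO.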

[8] = molecular target: Thyroid hormone receptor alpha (Rattus norvegicus) + Thyroid hormone receptor beta (Rattus norvegicus) (UniProt P18113+P63059); assay: TOX21_TR_LUC_GH3_Antagonist_Followup: Tox21 GH3 Thyroid Hormone Receptor Antagonism Luciferase Follow-Up Assay (AID 2283942)
Method in brief: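 Luminescence read-out (ONE-Glo, 30 min at room temperature) in GH3 reporter cells challenged with 1.0 nM T3 final. Compounds ran at 92 uM to 5nM over 15 concentrations for 24 h; DMSO served as negative control and baseline.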

[9] = molecular target: THRA (gene 7067) (UniProt P10827); assay: TOX21_TRA_COA_Antagonist_Followup_ratio: Tox21 Thyroid Hormone Receptor alpha Antagonism through Coactivator Recruitment Follow-Up Assay, Ratio (AID 2283953)
Method in brief: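 GST-TRα LBD 2.5 nM, BSA 0.10%, + cpd; then FITC-SRC-2 peptide 200 nM + Tb-anti-GST Ab 2 nM. TR-FRET ratio 520/495 nm. Norm: DMSO = 0%, T3 = 100%.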

[10] = molecular target: THRB (gene 7068) (UniProt P10828); assay: TOX21_TRB_BLA_Antagonist_Followup_ratio: Tox21 Thyroid Hormone Receptor beta Antagonism Beta-lactamase (BLA) Follow-Up Assay, Ratio (AID 2283958)
Method in brief: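 Beta-lactamase reporter ratio (460/530 nm, CCF4-AM substrate, 2 h room temperature) was read in TRb-bla HEK293T cells after 18 h compound treatment (11 concentrations, triplicate) at 37C in 2% charcoal-stripped FBS medium. Loss of signal fitted against DMSO.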

[11] = TOX21_TRB_BLA_Antagonist_Followup_viability: Viability Assessment in the Tox21 Thyroid Hormone Receptor beta Antagonism Beta-lactamase (BLA) Follow-Up Assay (AID 2283961)
Method in brief: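 HEK293T cells stably expressing GAL4-DBD/human TRβ-LBD with UAS-bla reporter, 3,000 cells/well in phenol red-free DMEM, 2% charcoal-stripped FBS. Compounds at 11 concentrations in triplicate, 18 h at 37C/5% CO2; viability by CellTiter-Glo luminescence after 30 min at room temperature.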

[12] = molecular target: THRB (gene 7068) (UniProt P10828); assay: TOX21_TRB_COA_Antagonist_Followup_ratio: Tox21 Thyroid Hormone Receptor beta Antagonism through Coactivator Recruitment Follow-Up Assay, Ratio (AID 2283967)
Method in brief: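 GST-TRb LBD 5.0 nM + 0.10% BSA, compound added; fluorescein-SRC-2 peptide 200 nM, Tb-anti-GST Ab 2 nM. TR-FRET, ex 340 / em 520:495 ratio. Norm: DMSO 0%, T3 100%.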

[13] = TOX21_p53_BLA_p5_viability: Viability Assessment in the Tox21 HCT-116 p53 Agonism Beta-lactamase Assay, Phase 5 (AID 2283600)
Method in brief: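 Luciferase-coupled ATP quantitation of cells treated for 16 h (37C, 5% CO2) with test chemicals delivered in DMSO via a 217-fold dilution; 4000 cells/well; reagent incubated 30 min at room temperature before luminescence reading.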

[14] = TOX21_PR_BLA_Followup_Agonist_viability: Viability Assessment in the Tox21 HEK293 Progesterone Receptor (PR) Agonism Beta-lactamase Follow-Up Assay (AID 2283935);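 note: signal loss means lower viability so actives are cytotoxic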
Method in brief: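 Run multiplexed with the beta-lactamase FRET read, this endpoint measures ATP by CellTiter-Glo luminescence (30 min, room temperature). PR-UAS-bla HEK293T cells received compound 6 hr after plating and were then incubated 16 hr at 37C in 2% stripped serum.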

[15] = TOX21_PR_BLA_Followup_Antagonist_viability: Viability Assessment in the Tox21 HEK293 Progesterone Receptor (PR) Antagonism Beta-lactamase Follow-Up Assay (AID 2283936);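 note: cells exposed to compound with R5020 agonist for 16 h; hits lower the luminescence signal meaning cytotoxicity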
Method in brief: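 PR-UAS-bla HEK293T cells in medium with 2% charcoal-stripped FBS were treated with compounds plus R5020 for 16 hr at 37C. After the beta-lactamase read, CellTiter-Glo was added to the same wells and luminescence read after 30 min at room temperature.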

[16] = molecular target: PGR (gene 5241) (UniProt P06401); assay: TOX21_PR_LUC_Followup_Antagonist: Tox21 HEK293 Progesterone Receptor (PR) Antagonism Luciferase Follow-Up Assay (AID 2283938);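 note: curve fitted upward as signal gain over DMSO baseline despite antagonist label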
Method in brief: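 HEK293-PR-A-luc cells were precultured 5 days in medium with 10% charcoal-stripped FBS, seeded 3,000/well, then exposed to compounds in DMSO for 16 h at 37C. Luciferase was read by ONE-Glo luminescence after 30 min at room temperature.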

[17] = TOX21_PR_LUC_Followup_Antagonist_viability: Viability Assessment in the Tox21 HEK293 Progesterone Receptor (PR) Antagonism Luciferase Follow-Up Assay (AID 2283940)
Method in brief: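 Viability counter-readout: cellular ATP measured by luciferase luminescence after 16 h compound exposure at 37C of HEK293-PR-A-luc cells, which had been cultured in charcoal-stripped serum and seeded 5 h beforehand.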

[18] = TOX21_PR_LUC_Followup_Agonist_viability: Viability Assessment in the Tox21 HEK293 Progesterone Receptor (PR) Agonism Luciferase Follow-Up Assay (AID 2283941);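 note: loss of signal means cytotoxicity so actives lower viability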
Method in brief: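 Cytotoxicity counter-readout in the PR-A luciferase reporter line HEK293, with 16 h compound exposure at 37C after cells were cultured in charcoal-stripped serum. Cellular ATP quantified by CellTiter-Glo luminescence.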

Measured: AC50

Chain of Cellular tumor antigen p53 (Homo sapiens) (P04637 whole entry, looked up): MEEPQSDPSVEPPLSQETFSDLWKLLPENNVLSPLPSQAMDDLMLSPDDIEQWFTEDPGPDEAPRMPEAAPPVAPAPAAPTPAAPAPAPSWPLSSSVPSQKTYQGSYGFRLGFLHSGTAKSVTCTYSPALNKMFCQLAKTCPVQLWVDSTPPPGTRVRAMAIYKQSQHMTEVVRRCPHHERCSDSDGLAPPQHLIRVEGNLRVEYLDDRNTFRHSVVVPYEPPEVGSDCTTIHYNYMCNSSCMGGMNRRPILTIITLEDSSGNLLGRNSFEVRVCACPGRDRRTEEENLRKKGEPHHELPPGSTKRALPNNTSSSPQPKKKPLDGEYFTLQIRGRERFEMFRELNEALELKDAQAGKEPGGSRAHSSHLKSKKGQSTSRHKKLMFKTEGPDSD
Chain of THRB (gene 7068) (P10828 whole entry, looked up, the tested form may be a part): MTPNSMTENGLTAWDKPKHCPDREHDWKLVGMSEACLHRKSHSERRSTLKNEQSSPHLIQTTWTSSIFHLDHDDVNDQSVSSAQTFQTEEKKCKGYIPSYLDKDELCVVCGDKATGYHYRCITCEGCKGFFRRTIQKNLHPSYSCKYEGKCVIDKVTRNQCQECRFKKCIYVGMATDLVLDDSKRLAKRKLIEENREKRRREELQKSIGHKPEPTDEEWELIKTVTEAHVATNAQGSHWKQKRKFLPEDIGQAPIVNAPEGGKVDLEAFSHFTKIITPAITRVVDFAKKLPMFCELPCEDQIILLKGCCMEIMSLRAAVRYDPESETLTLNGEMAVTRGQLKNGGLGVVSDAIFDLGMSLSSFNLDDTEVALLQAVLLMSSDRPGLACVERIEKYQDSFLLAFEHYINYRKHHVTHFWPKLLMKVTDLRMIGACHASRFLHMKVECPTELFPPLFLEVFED
Chain of THRA (gene 7067) (P10827 whole entry, looked up, the tested form may be a part): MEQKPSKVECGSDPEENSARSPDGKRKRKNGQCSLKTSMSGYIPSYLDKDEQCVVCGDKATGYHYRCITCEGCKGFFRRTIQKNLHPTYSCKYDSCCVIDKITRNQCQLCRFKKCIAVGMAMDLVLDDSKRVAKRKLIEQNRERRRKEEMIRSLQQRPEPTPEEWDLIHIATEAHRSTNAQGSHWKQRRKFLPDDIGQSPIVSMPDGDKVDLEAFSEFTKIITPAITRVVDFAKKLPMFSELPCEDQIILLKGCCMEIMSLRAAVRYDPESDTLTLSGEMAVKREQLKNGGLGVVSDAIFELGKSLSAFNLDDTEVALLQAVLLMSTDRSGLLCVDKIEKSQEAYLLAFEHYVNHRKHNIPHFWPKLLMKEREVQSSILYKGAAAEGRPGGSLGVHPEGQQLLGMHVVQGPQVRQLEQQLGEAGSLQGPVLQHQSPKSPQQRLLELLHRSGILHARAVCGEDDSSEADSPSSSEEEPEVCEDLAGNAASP
Chain of PGR (gene 5241) (P06401 whole entry, looked up): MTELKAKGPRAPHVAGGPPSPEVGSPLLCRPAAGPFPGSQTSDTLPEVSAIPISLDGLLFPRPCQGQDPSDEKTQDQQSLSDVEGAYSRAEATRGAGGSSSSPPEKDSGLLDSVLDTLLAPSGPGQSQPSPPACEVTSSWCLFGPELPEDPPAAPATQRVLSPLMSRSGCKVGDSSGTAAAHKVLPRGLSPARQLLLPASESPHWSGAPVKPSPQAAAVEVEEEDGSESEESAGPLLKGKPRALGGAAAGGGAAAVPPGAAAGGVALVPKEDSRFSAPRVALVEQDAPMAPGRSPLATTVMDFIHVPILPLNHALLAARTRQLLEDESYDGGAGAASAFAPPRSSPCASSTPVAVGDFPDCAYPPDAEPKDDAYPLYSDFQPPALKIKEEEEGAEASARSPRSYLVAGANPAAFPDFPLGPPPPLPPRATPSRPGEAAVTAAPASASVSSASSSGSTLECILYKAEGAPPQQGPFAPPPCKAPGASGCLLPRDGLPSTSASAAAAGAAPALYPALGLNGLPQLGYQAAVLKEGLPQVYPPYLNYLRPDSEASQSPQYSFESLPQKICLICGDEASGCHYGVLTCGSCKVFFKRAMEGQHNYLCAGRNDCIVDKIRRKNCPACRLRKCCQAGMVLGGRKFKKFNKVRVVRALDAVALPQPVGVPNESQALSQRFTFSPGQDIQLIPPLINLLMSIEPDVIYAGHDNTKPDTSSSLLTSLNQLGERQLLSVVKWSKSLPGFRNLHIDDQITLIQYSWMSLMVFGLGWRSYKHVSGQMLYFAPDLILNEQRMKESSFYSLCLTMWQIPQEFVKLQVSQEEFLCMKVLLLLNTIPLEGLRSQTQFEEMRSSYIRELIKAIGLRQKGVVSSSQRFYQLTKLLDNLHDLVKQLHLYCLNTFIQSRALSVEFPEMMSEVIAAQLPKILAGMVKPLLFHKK

CC(C)N=C(N)/N=C(\N)Nc1ccc(Cl)cc1
not listed: [13] | [14] | [15] | [16] | [17] | [18]
inactive: all other assays above

C[S+](C)CCC(N)C(=O)O (stereo not drawn)
inactive: [1] | [2] | [3] | [4] | [5] | [13]

COc1cccc(O)c1O
inactive: [1] | [2] | [3] | [4] | [5] | [6] | [7]

NC(=O)Nc1ccc(Cl)c(Cl)c1
inactive: [1] | [2] | [3] | [4] | [5] | [6] | [7]

O=[N+]([O-])c1ccc(Oc2ccc(N=C=S)cc2)cc1
active: [2] 12.9 µM | [4] 8.52 µM | [6] 10.8 µM | [7] 13.4 µM
inactive: [1] | [3] | [5]

CCOC(=O)C1=C(C)NC(C)=C(C(=O)OC)C1c1cccc([N+](=O)[O-])c1 (stereo not drawn)
active: [16] 11.2 µM
not listed: [8] | [9] | [10] | [11] | [12] | [13]
inactive: all other assays above

COc1cc2c(cc1OC)-c1cc3ccc(OC)c(OC)c3c[n+]1CC2
inactive: [1] | [2] | [3] | [4] | [5] | [13]

Cc1ccc2c(n1)Oc1ccc(C(C)C(=O)OCC(=O)N(C)C)cc1C2 (stereo not drawn)
inactive: [1] | [2] | [3] | [4] | [5] | [13]
